Screening results deposited in PubChem BioAssay by several laboratories.
Most compounds without a hit are left out; they make up all but 3.3% or so of the library.
ERb coact inh: blocks coactivator binding to human estrogen receptor beta | Q92731 | TR-FRET ER-beta LBD / SRC1-Cy5 peptide binding; receptor agonist-loaded with 1 µM estradiol | inhibition, % at 25.6 µM | hit rate 1.3% among 86,000;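 active = compounds whose percent inhibition of the receptor-coactivator binding signal exceeds about 50% in the single-dose screen, limit read from the data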;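 note: 0% = receptor plus peptide wells without compound and 100% = peptide-only wells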
ERa SRC1 inh: ER-alpha (human) coactivator binding inhibition | P03372 | TR-FRET ER-alpha LBD / SRC-1 peptide, estradiol-bound | inhibition, % at 25.6 µM | hit rate 1.7% among 86,000 | AID 629; in the data active = inhibition above about 50%;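 note: 0% = receptor plus peptide control and 100% = peptide only without receptor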
Target sequence (P03372 whole entry, looked up, the tested form may be a part): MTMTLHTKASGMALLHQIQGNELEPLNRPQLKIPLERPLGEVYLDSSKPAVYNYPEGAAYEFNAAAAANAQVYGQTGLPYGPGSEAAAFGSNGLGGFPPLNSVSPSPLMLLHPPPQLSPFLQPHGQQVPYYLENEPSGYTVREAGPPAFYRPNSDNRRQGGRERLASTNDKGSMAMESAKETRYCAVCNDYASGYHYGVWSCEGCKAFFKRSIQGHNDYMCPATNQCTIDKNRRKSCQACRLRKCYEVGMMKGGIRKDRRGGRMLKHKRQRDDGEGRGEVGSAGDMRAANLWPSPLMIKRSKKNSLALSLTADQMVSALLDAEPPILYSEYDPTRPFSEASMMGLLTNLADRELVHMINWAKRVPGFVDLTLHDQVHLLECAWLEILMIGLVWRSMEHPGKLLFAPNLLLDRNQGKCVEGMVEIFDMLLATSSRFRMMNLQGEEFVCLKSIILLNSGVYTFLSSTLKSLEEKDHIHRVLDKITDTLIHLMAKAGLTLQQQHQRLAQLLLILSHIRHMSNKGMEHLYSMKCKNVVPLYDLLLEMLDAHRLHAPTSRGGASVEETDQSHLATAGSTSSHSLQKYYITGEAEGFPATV
FAK blocker: blocks human focal adhesion kinase activity; biochemical FAK kinase activity assay; inhibition, %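 (tested at 7 µM)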; hit rate 0.84% among 97,000; AID 727; in the data active = inhibition above about 19%;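 note: 0% = DMSO and 100% = reference compound high control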
Smad3 inh: blocks human Smad3 binding to FoxH1 peptide. inhibition, % at 25 µM. P84022. hit rate 0.29% among 88,000. TR-FRET Smad3/Dy647-FoxH1 peptide binding, europium anti-His. AID 630;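 active = compounds that reduce the energy-transfer binding signal between the protein and its labelled peptide by more than half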;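 note: 0% = Smad3 plus labelled peptide maximal FRET and 100% = peptide-only background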
Candida biofilm: kills Candida albicans biofilms. C. albicans biofilm + clotrimazole, Alamar Blue. inhibition, % at 6 µM. hit rate 0.14% among 85,000;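 active = inhibition above 20%; inactive = inhibition below 20%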;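 note: preformed 24 hr biofilms exposed to compound for 48 hr; 0% = biofilm without compound and 100% = blank killed by clotrimazole plus chlorhexidine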
ERa SRC1 pot: enhances coactivator binding to human estrogen receptor alpha. P03372. TR-FRET ERalpha-LBD/SRC-Cy5 coactivator binding, 2 h; 100 = basal binding, no effect. coactivator binding (% of control), % at 25.6 µM. hit rate 1.3% among 86,000. AID 639; in the data active = activity above about 200%;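 note: binding measured in presence of low estradiol as agonist stimulus; 0% = peptide alone without receptor and 100% = receptor with peptide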
* hit, by the source's call; . = no result shown; [ ] = dose if it differs, or a comment.

SMILES | ERb coact inh | ERa SRC1 inh | FAK blocker | Smad3 inh | Candida biofilm | ERa SRC1 pot
O=C(Nc1cc(C(F)(F)F)ccc1N1CCCCC1)c1ccc(Br)o1 | -2 | -4 | 10 | 4 | 5 | 110
COc1cccc(-n2nnc3c(=O)n(Cc4c(F)cccc4Cl)cnc32)c1 | 20 | 44 | 1 | 5 | 5 | 127
Cc1ccccc1S(=O)(=O)O[C@@H]1NS(=O)(=O)c2ccccc21 | . | . | . | -1 | . | .
COC(=O)COc1ccc(S(=O)(=O)Nc2ccc3c(c2)OCO3)cc1Cl | 8 | 6 | 5 | 5 | 5 | 101
Cc1cccn2c(=O)c3cc(C(=O)Nc4ccc(N(C)C)cc4)n(C)c3nc12 | 62*[fluorescence artefact?] | 96*[fluorescence artefact?] | . | 63*[fluorescence artefact?] | 14 | 22
CCOC(=O)CSc1nn(C)c(=S)s1 | 21 | 65* | 8 | -3 | 10 | 33
CCCn1cnc2c(c1=O)c1nc3ccccc3nc1n2CCC1=CCCCC1 | 8 | 2 | -2 | -8 | 4 | 105
Clc1ccc(-c2nn3c(-c4ccccc4)nnc3s2)cc1 | 38 | 40 | . | -8 | 6 | 130
COc1ccccc1C1CN=NC12CCCc1ccccc1C2=O (centres undefined) | . | . | -1 | . | . | .
COc1ccc(CCNC(=O)c2cc(-c3ccccc3OC)on2)cc1OC | 29 | 26 | -3 | -1 | 4 | 236*[fluorescence artefact?]
CN(C)C[C@@H](O)c1ccc(Cl)c2ccccc12 | . | . | . | -2 | . | .
[N-]=[N+]=NC[C@@H]1O[C@H](n2cnc3c(N)ncnc32)[C@@H]2O[C@@H]21 | . | . | . | 3 | . | .
COc1ccccc1-c1nc(-c2ccncc2)no1 | -3 | 7 | -1 | -12 | 3 | 118
CCOc1ccc(N(CC(=O)N2CCc3ccccc32)S(=O)(=O)c2c(C)noc2C)cc1 | -8 | 1 | 0 | 9 | 5 | 103
O=C(O)c1cccc(S(=O)(=O)NCC2CCCO2)c1 (centres undefined) | -4 | -6 | 1 | -2 | 8 | 110
CN(C(=O)CN1CCC(NC(=O)C2CCCCC2)CC1)C1CCCCC1 | 3 | 2 | -3 | 9 | 0 | 211*[fluorescence artefact?]
O=C(NCCO)c1ccc(Cl)cc1 | . | . | . | 58* | . | .
O=C(NCc1ccco1)c1cc2ccc(O)cc2oc1=O | 72* | 64* | 6 | 10 | 4 | 91
COc1cccc(CNS(=O)(=O)/C=C/c2ccc3c(c2)OCO3)c1 | . | . | 1 | . | . | .
COc1ccc(CCNS(=O)(=O)c2ccc3c(c2)n(C)c(=O)c(=O)n3C)cc1OC | . | . | 0 | . | . | .
CC1(C)CC(=O)C2=C(C1)OC(N)=C(C#N)C2Cc1ccccc1 (centres undefined) | -1 | 5 | 0 | -3 | -1 | 118
N#Cc1c(NC(=O)CN2CCN(S(=O)(=O)c3ccc4c(c3)OCCO4)CC2)sc2c1CCC2 | 53*[fluorescence artefact?] | 69*[fluorescence artefact?] | 12 | 3 | -4 | 27
NS(=O)(=O)c1cc(Br)c(N=Nc2ccc(O)c3ncccc23)c(Br)c1 | . | . | . | 77* | . | .
Cc1cc(C)c2c(n1)nn1c(N3CCN(c4ccccc4C)CC3)cc(C)nc21 | 17 | 2 | 0 | -65 | 3 | 402*[fluorescence artefact?]
Cc1nnc(NC(=O)CSc2nc3ccccc3o2)s1 | -3 | -5 | -1 | 4 | 8 | 110
SMILES | ERb coact inh | ERa SRC1 inh | FAK blocker | Smad3 inh | Candida biofilm | ERa SRC1 pot
c1ccc(-c2nnc3ccc(N4CCCC4)nn23)cc1 | -1 | -9 | -3 | -2 | 2 | 108
N#Cc1c(-c2ccccc2)cc(-c2ccco2)c(C#N)c1N | 57* | 80* | 3 | -3 | 7 | 98
Cc1cc(SCC(=O)c2cc3ccccc3o2)nc2ccccc12 | -1 | 2 | 1 | -2 | 7 | 228*[fluorescence artefact?]
NS(=O)(=O)C1=C(Cl)CC2=NC(CCC(=O)O)=NS(=O)(O)=C2C1 | . | . | . | 16 | . | .
CCOc1ccc2nc(NC(=O)CCC(=O)c3cccs3)sc2c1 | 51* | 60*[fluorescence artefact?] | 1 | 4 | 8 | 62
COc1cc2c(C#N)c(N3CCCCC3)nc(N)c2c(N)n1 | 5 | 14 | 16 | 33 | 4 | 103
COc1ccc2nc3cc(Cl)ccc3c(Nc3ccc(O)c(CN4CCN(C)CC4)c3)c2c1 | . | . | . | 30 | . | .
COCCCn1c(SCC(=O)Nc2ccc(NC(=O)c3ccco3)c(OC)c2)nc2ccccc2c1=O | 46 | 44 | 6 | -1 | 1 | 213*[fluorescence artefact?]
O=C1c2ccccc2-c2cc([N+](=O)[O-])c([N+](=O)[O-])cc21 | . | . | . | 52* | . | .
Cc1ccc(C)c(NS(=O)(=O)c2c(C)ccc3nsnc23)c1 | -1 | -8 | 4 | -10 | 10 | 100
Cc1cc2cc(CNC(=O)c3ccc(S(=O)(=O)N4CCOCC4)cc3)ccc2n1C | 28 | 1 | -2 | 2 | 16 | 276*[fluorescence artefact?]
Cc1cccc(N2C(=O)CN=C2Nc2nc(C)cc(C)n2)c1 | -5 | -7 | 1 | 4 | 3 | 102
CCOC(=O)C1CCN(S(=O)(=O)Cc2ccccc2)C1=O (centres undefined) | 68*[fluorescence artefact?] | -8 | 5 | 0 | 7 | 116
Cc1cc(C(=O)CSc2nnc(-c3ccco3)o2)c(C)n1Cc1ccco1 | 41 | 54*[fluorescence artefact?] | 5 | -29 | 1 | 177
COC(=O)c1cc2c(C)nn(-c3ccccc3)c2s1 | 22 | 21 | 5 | -1 | -4 | 246*
Cc1ccc(CNC(=O)CCS(=O)(=O)c2cccc3nonc23)cc1 | -29 | -29 | . | 6 | 3 | 102
COc1cc(S(=O)(=O)Nc2c(C)cc(C)cc2C)ccc1Cl | 63*[fluorescence artefact?] | -1 | 12 | 8 | 9 | 91
c1ccc(-c2nn3c(Cn4nnc5ccccc54)nnc3s2)nc1 | 50 | 85*[fluorescence artefact?] | 7 | 7 | 10 | 27
CCCOc1ccc(-c2cnc(SCC(N)=O)nc2N)cc1 | -5 | 2 | -1 | 7 | 4 | 116
O=C(CCSCCc1ccccn1)Nc1ccc(Cl)cn1 | -8 | 2 | -2 | 54*[fluorescence artefact?] | 5 | 109
N#CC1=C(N)OC2=C(C(=O)CCC2)C1CCc1ccccc1 (centres undefined) | 8 | 100*[fluorescence artefact?] | 2 | -15 | -1 | 90
CCCCSc1nc2c(cnn2-c2ccc(F)cc2)c(=O)[nH]1 | 32 | 28 | -3 | 1 | 2 | 209*[fluorescence artefact?]
CC(=O)O[C@@H]1[C@@H](OC(C)=O)[C@H](n2ccc3cc([N+](=O)[O-])ccc32)OC[C@@H]1OC(C)=O | 1 | -9 | -8 | 6 | 10 | 92
CCOC(=O)N1CCC(NC(=O)Cn2ncc3c4ccccc4n(C)c3c2=O)CC1 | -10 | 1 | -1 | 4 | 10 | 136
Cc1cc(NC(=O)c2cn(C3CCCCC3)c(=O)c3c2c2ccccc2n3C)no1 | 21 | 5 | 3 | -7 | -1 | 200*[fluorescence artefact?]
O=C1C(C=NCc2cccnc2)=C(O)c2ccccc21 | 4 | 7 | 3 | -2 | 6 | 119
Cc1cc(SCC(=O)NC(=O)NCc2ccco2)nc2c(C)cccc12 | 50 | 65* | . | 9 | 5 | 60
CCOc1ccc2nc(SCC(=O)NC(=O)NCc3ccco3)[nH]c2c1 | 56*[fluorescence artefact?] | 38 | 9 | -22 | -3 | 74
